The results in this text go back to PubChem BioAssay (NCATS).

Experiment [1] can be described thus: qHTS for Activators of Parkin Expression: LOPAC Validation Assay (FLuc Reporter) (AID 720573;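 further: 0% = DMSO and 100% = positive control compounds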). Put shortly: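 Readout is FLuc luminescence from neuronal reporter cells (Parkin promoter, FLuc plus NLuc) after 24 h compound exposure in dose response. Values normalized to neutral DMSO and positive-control compounds.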
Experiment [2] concerns the target T1, Hexokinase-4 (Homo sapiens) + Glucokinase regulatory protein (Homo sapiens) (UniProt P35557+Q14397). Nature of the experiment: qHTS assay for inhibitors of recombinant human GCK-GKRP interaction: Diaphorase-coupled assay (AID 743205). The essentials: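 Signal derives from resorufin generated by diaphorase, linked to GCK turnover of glucose (5 mM) and ATP (0.4 mM). Enzyme complex was added after a 20-minute compound preincubation and monitored for 30 minutes.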

Experiment [3] concerns the target T1, Hexokinase-4 (Homo sapiens) + Glucokinase regulatory protein (Homo sapiens). The experiment can be described thus: qHTS assay for inhibitors of recombinant human GCK-GKRP interaction: ADP-Glo assay (AID 743206).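 Further: plate controls were DMSO plus enzyme for no effect and no enzyme for full effect.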 The essentials: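 Pin-transferred compounds meet a 15 nM GST-GCK/15 nM FLAG-GKRP/2 uM S6P mix (dispense concentrations). ATP is then added to 0.4 mM final with 5 mM glucose, and the reaction runs 60 min at room temperature. ADP is quantified luminescently.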

For experiment [4] the target is unchanged. The experiment can be described thus: qHTS assay for inhibitors of recombinant human GCK-GKRP interaction: HTRF assay (AID 743207).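 Further: 0% = DMSO with GCK present and -100% = DMSO wells lacking GCK.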 Put shortly:
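Titration screening format: recombinant GST-GCK and FLAG-GKRP at 5 nM, S6P at 2 uM, labelled anti-tag antibodies, 60 min at RT, dual-wavelength HTRF readout.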

Experiment [5] can be described thus: qHTS Assay for Identifying Gametocytocidal Compounds (AID 743244). Further: potency means the concentration at half of the fitted maximal effect.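 On max response: on the % scale 0 is the no-effect control and ±100 the full control effect; actives lower the fluorescent signal which means gametocytes are killed.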 Conditions: P. falciparum 3D7 stage III-V gametocytes, alamarBlue, 72 h; max response: hits give low values. Put shortly: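 3D7 gametocytes, stages III–V, 20,000/well; cpd 72 h, 37 °C/5% CO2; + alamarBlue 24 h; fluor. Ex 525/Em 598.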
Experiment [6] can be described thus: qHTS assay for cell viability of HEK293 cells (AID 743288). Further: on the % scale 0 is the no-effect control and ±100 the full control effect; nearly all actives have a fitted effect of over 50% in size. Particulars: ATP luminescence (CellTiter-Glo), 18 h; max response: hits give low values. Put shortly: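 HEK293, 18 h, 37 C, ATP luminescence. Cells at 2,000/well were allowed at least 5 h to settle before dosing; CellTiter-Glo developed 30 min at RT.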
Experiment [7] can be described thus: qHTS assay for cell viability of the p53RE-bla HCT-116 cell line (AID 743292). Further: on the % scale 0 is the no-effect control and ±100 the full control effect; nearly all actives have a fitted effect of over 55% in size. Put shortly:
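ATP-based luminescence, 16 h compound exposure at 37 C, p53RE-bla HCT-116 cells at 4,000/well.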

The nature of experiment [8]: qHTS assay for small molecule agonists of the antioxidant response element (ARE) signaling pathway measured by Nrf2-dependant transcriptional activity (AID 720636; active means well fitted curve in the direction sought with a large enough effect in the repeat runs; an effect the other way counts as inactive or inconclusive;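 further: HepG2 cells with an ARE-driven luciferase reporter; % of control where 0% means no effect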). The essentials: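 Nrf2-dependent transcription is measured in ARE-luc HepG2 cells: compound is applied for 16 hr at 37 C after a 6 hr attachment period, and luciferase activity is quantified by luminescence using ONE-Glo.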

Several values for one entry are separate records, joined by “and”; a condition that tells them apart may be missing. Equal entries are not always repeated. A number with no mark means an inactive call. Inconclusive results are not listed. Activity calls are given as the source filed them. Unless noted, the call rests on the fitted dose curve; in most records, active means well fitted curve in the direction sought with a large enough effect; inconclusive means small, poorly fitted or top-dose-only effect, or another doubt; inactive means no such curve, though single readings can be large; an effect the other way counts as inactive or inconclusive.

T1 sequence (P35557 whole entry, looked up): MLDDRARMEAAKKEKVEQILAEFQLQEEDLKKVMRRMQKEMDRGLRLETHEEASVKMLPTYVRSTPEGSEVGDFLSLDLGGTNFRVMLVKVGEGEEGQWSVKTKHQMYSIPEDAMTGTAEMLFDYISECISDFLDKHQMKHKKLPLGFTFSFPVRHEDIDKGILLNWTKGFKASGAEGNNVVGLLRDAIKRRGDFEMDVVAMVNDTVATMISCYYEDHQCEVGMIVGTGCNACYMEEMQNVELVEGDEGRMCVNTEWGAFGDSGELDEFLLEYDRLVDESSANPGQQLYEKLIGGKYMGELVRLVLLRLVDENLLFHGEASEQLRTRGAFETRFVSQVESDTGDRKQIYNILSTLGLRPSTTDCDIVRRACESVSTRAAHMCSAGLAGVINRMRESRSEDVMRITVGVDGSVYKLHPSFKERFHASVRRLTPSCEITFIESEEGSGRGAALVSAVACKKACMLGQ
T1 sequence (Q14397 whole entry, looked up): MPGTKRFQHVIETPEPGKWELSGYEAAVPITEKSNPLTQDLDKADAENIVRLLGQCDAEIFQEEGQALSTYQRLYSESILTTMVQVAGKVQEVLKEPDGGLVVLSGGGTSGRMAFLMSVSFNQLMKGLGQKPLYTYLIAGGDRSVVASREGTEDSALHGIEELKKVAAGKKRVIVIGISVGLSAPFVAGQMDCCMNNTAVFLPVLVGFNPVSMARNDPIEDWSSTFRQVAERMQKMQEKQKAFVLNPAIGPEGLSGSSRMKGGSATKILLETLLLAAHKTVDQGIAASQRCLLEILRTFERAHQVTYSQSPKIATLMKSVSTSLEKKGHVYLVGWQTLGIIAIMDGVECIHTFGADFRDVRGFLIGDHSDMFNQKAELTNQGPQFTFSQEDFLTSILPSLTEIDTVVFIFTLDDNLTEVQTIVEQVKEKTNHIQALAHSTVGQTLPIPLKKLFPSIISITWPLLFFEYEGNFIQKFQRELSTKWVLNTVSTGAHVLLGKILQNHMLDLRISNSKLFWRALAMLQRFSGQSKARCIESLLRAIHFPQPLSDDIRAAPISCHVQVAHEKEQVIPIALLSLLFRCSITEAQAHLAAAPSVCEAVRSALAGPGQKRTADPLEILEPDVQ

Turning to `CC(C)(O)[C@@H]1C2OC(=O)[C@@H]1[C@]1(O)C[C@H]3O[C@]34C(=O)O[C@H]2[C@]14C` (tested in a mixture with another compound), the molecule was classed as inactive in experiment [1], in experiment [3] and in experiment [4]. Further, the Potency entry in experiment [2] is “inactive”. Moreover, in experiment [5], the max response is 18.2%.
With `CC(=O)c1c(O)c(C)c(O)c(Cc2c(O)c3c(c(C(=O)/C=C/c4ccccc4)c2O)OC(C)(C)C=C3)c1O`, the molecule was classed as inactive in experiment [1] and in experiment [3]. For the same molecule, the Potency result in experiment [2] was “inactive”. In addition, the max response in experiment [5] was 17.7%.
For `CO[C@H]1CC=C2CCN3CCC4=C(CC(=O)OC4)[C@]23C1`, the call in experiment [1] and in experiment [3] was inactive. Moreover, the Potency result in experiment [2] was “inactive”. Further, in experiment [5], the max response is -3.4%.
With `NC(CCCCCP(=O)(O)O)C(=O)O` (stereo not drawn), the outcome in experiment [1], in experiment [3] and in experiment [4] was inactive. Also, the Potency entry in experiment [2] is “inactive”. Besides, the max response in experiment [5] is -2.34%.
As for `NC(Cc1cc(O)c(O)cc1O)C(=O)O` (stereo not drawn), the call in experiment [1] and in experiment [3] was inactive. For the same molecule, the Potency result in experiment [2] is “inactive”. Moreover, the max response in experiment [5] was 2.05%.
Take `CCCN1CCc2cc(O)cc3c2[C@H]1Cc1ccc(O)c(O)c1-3`: the molecule was classed as inactive in experiment [1], in experiment [3] and in experiment [4]. Besides, the Potency entry in experiment [2] was “inactive”. Moreover, in experiment [5], the Potency was 2510 nM (active).
On to `CN1CCc2cccc(Cl)c2CC1`, for which the outcome in experiment [1] and in experiment [3] was inactive. The Potency entry in experiment [2] is “inactive”. In addition, the max response in experiment [5] is 33.5%.
Take `C[N+]1(C)CCN(c2ccccc2)CC1`: the outcome in experiment [1] and in experiment [3] was inactive. Further, the Potency result in experiment [2] was “inactive”. For the same molecule, the max response in experiment [5] was -6.92%.
Turning to `C/C(O)=C(\C#N)C(=O)Nc1cc(Br)ccc1Br`, the result in experiment [1], in experiment [3] and in experiment [4] was inactive. Moreover, the Potency entry in experiment [2] was “inactive”. Besides, the max response in experiment [5] is -6.48%.
As to `C[N+](C)(C)CC#CCN1CCCC1=O`, the result in experiment [1] and in experiment [3] was inactive. In experiment [2], the Potency result is “inactive”. For the same molecule, the max response in experiment [5] was -2.31%.
For the molecule `O=C(O)c1cc[c]([Hg][Cl])cc1`, the molecule was called inactive in experiment [1], in experiment [3] and in experiment [4]. Also, the Potency entry in experiment [2] and in experiment [7] was “inactive” in each case. The max response is 33.9% in experiment [5] and -11.9% in experiment [6].
Consider `O=[N+]([O-])/C=C/c1ccc2c(c1)OCO2`, for which the molecule was classed as inactive in experiment [1] and in experiment [3]. The Potency result in experiment [2] was “inactive”. In addition, the Potency in experiment [5] is 1580 nM (active).
As for `C[C@@H]1O[C@H](C[N+](C)(C)C)CS1`, the result in experiment [1], in experiment [3] and in experiment [4] was inactive. Moreover, in experiment [2], the Potency result is “inactive”. Further, the max response in experiment [5] was 20.1%.
For the molecule `CN1CC[C@@]2(C)c3cc(O)ccc3N(C)C12` (stereo partly drawn), the molecule was called inactive in experiment [1] and in experiment [3]. For the same molecule, in experiment [2], the Potency result was “inactive”. Also, the Potency in experiment [5] was 3160 nM (active).
With `CCCn1c(C)c(C(=O)c2ccc3ccccc3c2)c2ccccc21`, the molecule was classed as inactive in experiment [1], in experiment [3] and in experiment [4]. For the same molecule, the Potency entry in experiment [2] is “inactive”. Besides, the max response in experiment [5] is 6.14%.
For `CC(Cc1ccc(OCC(=O)O)cc1)NCC(O)c1cccc(Cl)c1` (stereo not drawn), the molecule was called inactive in experiment [1] and in experiment [3]. Further, the Potency entry in experiment [2] was “inactive”. In experiment [5], the max response was 16.8%.
Consider `COc1ccc2c(c1)c(CCN1CCOCC1)c(C)n2C(=O)c1cccc(Cl)c1Cl`, for which the outcome in experiment [1], in experiment [3] and in experiment [4] was inactive. The Potency result in experiment [2] is “inactive”. In experiment [5], the max response was 23.8%.
Regarding `CN1CCc2cc(O)cc3c2[C@H]1Cc1ccc(O)c(O)c1-3`, the call in experiment [1] and in experiment [3] was inactive. Further, the Potency result in experiment [2] was “inactive”. Besides, the max response in experiment [5] was 32.9%.
On to `N[C@@H](Cn1ccc(=O)[nH]c1=O)C(=O)O`, for which the molecule was called inactive in experiment [1] and in experiment [3]. Further, the Potency result in experiment [2] was “inactive”. In experiment [5], the max response is 15.1%.
For `Ic1ccccc1CNC1C2CCN(CC2)C1C(c1ccccc1)c1ccccc1` (stereo not drawn), the result in experiment [1], in experiment [3] and in experiment [4] was inactive. The Potency result in experiment [2] is “inactive”. For the same molecule, in experiment [5], the Potency is 1780 nM (active).
With `NC(N)=NOCC[C@H](N)C(=O)O`, the molecule was called inactive in experiment [1], in experiment [3] and in experiment [4]. In addition, the Potency entry in experiment [2] was “inactive”. In addition, the max response in experiment [5] is -9%.
As for `C=CCN1CC[C@]23c4c5ccc(O)c4O[C@H]2/C(=N/NC(=O)c2ccccc2)CC[C@@]3(O)[C@H]1C5`, the call in experiment [1], in experiment [3] and in experiment [4] was inactive. In experiment [2], the Potency result was “inactive”. The max response in experiment [5] is 8.77%.
Regarding `NCCc1ccc(S(=O)(=O)F)cc1`, the outcome in experiment [1] and in experiment [3] was inactive. The Potency result in experiment [2] is “inactive”. Also, the max response in experiment [5] was 22.8%.
For the molecule `Clc1cc(I)cc(Cl)c1NC1=NCCN1`, the call in experiment [1], in experiment [3] and in experiment [4] was inactive. Further, the Potency entry in experiment [2] is “inactive”. The max response in experiment [5] is 44.8%.
As to `CCCN(CCC)CCc1c[nH]c2ccc(C(N)=O)cc12`, the molecule was called inactive in experiment [1], in experiment [3] and in experiment [4]. Besides, in experiment [2], the Potency result was “inactive”. Further, the max response in experiment [5] was -3.58%.
Turning to `NNC(=O)c1ccc(O)cc1`, the result in experiment [1] and in experiment [3] was inactive. Besides, in experiment [2], the Potency result is “inactive”. For the same molecule, the max response in experiment [5] was 7.91%.
`CN1CC[C@@]2(C)c3cc(OC(=O)Nc4ccccc4)ccc3N(C)[C@@H]12`: the call in experiment [1], in experiment [3] and in experiment [4] was inactive. The Potency result in experiment [2] was “inactive”. For the same molecule, in experiment [5], the Potency was 1120 nM (active).
As to `C=CCN(C1=NCCN1)c1c(Cl)cccc1Cl`, the molecule was called inactive in experiment [1] and in experiment [3]. The Potency entry in experiment [2] is “inactive”. Moreover, the max response in experiment [5] is -1.3% and 35.7%.
For the molecule `c1ccc2c(c1)[I+]c1ccccc1-2`, the molecule was classed as inactive in experiment [1] and in experiment [3]. For the same molecule, the Potency result in experiment [2] was “inactive”. Also, the Potency in experiment [5] is 166 nM (active).
`CC(N)Cc1c[nH]c2ccc(O)cc12` (stereo not drawn): the molecule was classed as inactive in experiment [1], in experiment [3] and in experiment [4]. For the same molecule, the Potency result in experiment [2] was “inactive”. Also, the max response in experiment [5] was 20.7%.
Consider `C=CCN1CCc2cccc3c2[C@H]1Cc1ccc(O)c(O)c1-3`, for which the molecule was called inactive in experiment [1] and in experiment [3]. Also, the Potency entry in experiment [2] is “inactive”. For the same molecule, in experiment [5], the Potency was 1120 nM (active).
In the case of `N#C/C(=C/c1ccc(O)c(O)c1)C(N)=S`, the result in experiment [1], in experiment [3] and in experiment [4] was inactive. For the same molecule, the Potency entry in experiment [2] is “inactive”. Also, the max response in experiment [5] is 27.1%.
On to `C#CCN[C@H](C)Cc1ccccc1`, for which the molecule was called inactive in experiment [1], in experiment [3] and in experiment [4]. For the same molecule, the Potency result in experiment [2] was “inactive”. Besides, the max response in experiment [5] is 19.2%.
Turning to `N#CCCN`, the result in experiment [1], in experiment [3] and in experiment [4] was inactive. Moreover, the Potency entry in experiment [2] was “inactive”. Moreover, the max response in experiment [5] is 15.8%.
Consider `COc1ccc2c(c1O)-c1cccc3c1[C@@H](C2)N(C)CC3`, for which the molecule was classed as inactive in experiment [1] and in experiment [3]. Moreover, the Potency entry in experiment [2] was “inactive”. Moreover, in experiment [5], the max response was 27.6%.
Consider `N[C@@]1(C(=O)O)CC[C@@H](C(=O)O)C1`, for which the result in experiment [1], in experiment [3] and in experiment [4] was inactive. Further, the Potency result in experiment [2] is “inactive”. Also, the max response in experiment [5] is 13.5%.
For `CCCCCCCCOC(=O)c1ccccc1C(=O)OCCCCCCCC`, the Potency result in experiment [8] and in experiment [7] was “inactive” throughout. Also, the max response is -1.95% in experiment [5]; -2.74% and -18% in experiment [6].
As to `NCCCP(=O)(O)O`, the result in experiment [1] and in experiment [3] was inactive. In experiment [2], the Potency entry was “inactive”. Further, the max response in experiment [5] is -9.88%.
